# In PubChem BioAssay AID1445 (SRMLSC, 2008):
# The campaign covered roughly 220,000 compounds. About 910 (0.41%) were called active. The sample as a whole holds a higher share of actives than the screen did. Potency and affinity values are given separately. Values without a mark were called inactive.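 Rule for the calls: active = primary inhibition above the hit cutoff, then over 50% inhibition at one or more dose response concentrations (cut at about 23% in these data, passing the limit was not always enough); inconclusive = conflicting primary data, or primary hits not chosen for dose response; inactive = low primary inhibition, or under 50% at every dose.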
# Biological target: Aminopeptidase N (Plasmodium falciparum (isolate 3D7)) (UniProt O96935)
# Sequence (O96935 whole entry, looked up): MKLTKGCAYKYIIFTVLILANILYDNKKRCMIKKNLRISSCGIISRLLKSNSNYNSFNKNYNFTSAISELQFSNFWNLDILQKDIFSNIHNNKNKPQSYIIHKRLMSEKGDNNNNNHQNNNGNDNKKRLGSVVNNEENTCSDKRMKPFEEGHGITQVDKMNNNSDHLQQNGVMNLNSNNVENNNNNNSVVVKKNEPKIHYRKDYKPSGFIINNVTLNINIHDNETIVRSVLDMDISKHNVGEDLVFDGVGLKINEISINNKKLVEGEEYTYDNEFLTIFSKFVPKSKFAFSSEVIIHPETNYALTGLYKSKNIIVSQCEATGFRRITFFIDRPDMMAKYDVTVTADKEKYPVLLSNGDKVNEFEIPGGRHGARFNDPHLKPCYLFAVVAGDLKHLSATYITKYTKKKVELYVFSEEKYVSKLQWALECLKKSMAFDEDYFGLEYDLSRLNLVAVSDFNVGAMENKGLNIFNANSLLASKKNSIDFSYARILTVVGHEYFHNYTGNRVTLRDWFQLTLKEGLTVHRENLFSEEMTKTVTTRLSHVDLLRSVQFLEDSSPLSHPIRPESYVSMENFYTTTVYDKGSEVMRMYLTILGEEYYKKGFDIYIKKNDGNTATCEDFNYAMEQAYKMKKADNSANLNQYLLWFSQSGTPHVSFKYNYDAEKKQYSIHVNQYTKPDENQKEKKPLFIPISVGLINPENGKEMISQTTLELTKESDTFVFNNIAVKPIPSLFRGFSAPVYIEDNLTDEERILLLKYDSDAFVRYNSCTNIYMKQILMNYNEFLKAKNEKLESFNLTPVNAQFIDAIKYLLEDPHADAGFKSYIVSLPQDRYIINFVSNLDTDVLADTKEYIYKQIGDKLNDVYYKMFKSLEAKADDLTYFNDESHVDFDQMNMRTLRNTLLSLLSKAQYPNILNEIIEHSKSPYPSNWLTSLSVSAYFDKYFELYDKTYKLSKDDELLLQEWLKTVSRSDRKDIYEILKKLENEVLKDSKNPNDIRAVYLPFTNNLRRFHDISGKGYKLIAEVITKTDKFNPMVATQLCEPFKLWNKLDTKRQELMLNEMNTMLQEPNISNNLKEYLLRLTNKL
# Test: P. falciparum M1AAP inhibitors, biochemical, fluorogenic H-Leu-NHMec substrate, 1536-well (AID 1445);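 note: plate controls were DMSO full reaction for no effect and no enzyme background for full effect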
# Details: recombinant M1AAP, H-Leu-NHMec fluorogenic kinetic assay; at 30 µM, hits give high values unless noted
row,Compound,inhibition
1,COc1cc(/C=C2\SC(=S)N(Nc3ccccc3)C2=O)cc(OC)c1OC,0.45%
2,CC(=O)c1cccc(NC(=O)C2CC(=O)N(c3cccc(C)c3C)C2)c1 (configuration not stated),-2.91%
3,Cc1nn(-c2ccccc2)c(C)c1N,-5.19%
4,CCOCCn1cnc2sc(C(=O)NCC(=O)OCC)c(C)c2c1=O,1.07%
5,Cc1[nH][nH]c(=O)c1C(c1ccc(O)c([N+](=O)[O-])c1)c1c(C)[nH][nH]c1=O,14%
6,COc1cccc(-n2c(SCC(=O)NCc3ccco3)nnc2-c2c[nH]c3ccccc23)c1,16.4%
7,O=C(CCCC(=O)N(CC(=O)NC1CCCC1)Cc1ccc2c(c1)OCO2)Nc1ccccn1,8.73%
8,CCNc1nc(Cl)nc(-c2cn(-c3ccccc3)c3ccccc23)n1,-7.96%
9,Cc1cccc(N2C(=O)CCC2=O)n1,-1.56%
10,Cc1c(CCC(=O)O)c(=O)oc2cc3occ(C(C)(C)C)c3cc12,12.5%
11,O=C(Nn1c(-c2ccccc2)nc2ccccc2c1=O)C1CCC1,8.13%
12,CCc1nnc(NC(=O)CSc2nnc(CNC(=O)c3ccc(OC)c(OC)c3)o2)s1,0.34%
13,Cc1ccc(N2CC(C(=O)NCCCn3ccnc3)CC2=O)cc1 (configuration not stated),-4.35%
14,CCn1c(C(=O)N2CCC(C(=O)NCc3ccc4c(c3)OCO4)CC2)cc2sccc21,31.3% (active)
15,O=C(NC1CCCC1)C(c1ccccc1)N(C(=O)c1ccco1)C1CCCC1 (configuration not stated),17.7%
16,Cc1ccc(Cl)cc1NC(=O)c1cccc(OC(F)F)c1,5.73%
17,COc1ccc(/C=C2\SC(=O)N(CCC(=O)Nc3ccccc3)C2=O)cc1OC,7.25%
18,COc1ccc(C2=NOC(C(=O)Nc3cc(C)on3)C2)cc1OC (configuration not stated),9.84%
19,O=C(NCc1ccccc1)c1cc(-c2cccs2)on1,-3.95%
20,O=C1NCC(COCc2ccco2)O1 (configuration not stated),-4.49%
21,c1ccc(OCc2nn3c(-c4ccco4)nnc3s2)cc1,-2.34%
22,CCOC(=O)c1cc(C)[nH]c(=S)c1C#N,5.55%
23,CCC/C(O)=C1\C(=O)CCCC1=NCCc1ccc(OCC)c(OCC)c1,5.18%
24,O=C(CCCn1cnc([N+](=O)[O-])n1)Nc1cccc(O)c1,4.83%
25,CC(=O)Nc1ccc(S(=O)(=O)Oc2cccc(/C=C3\SC(N)=NC3=O)c2)cc1,-0.74%

row,Compound,inhibition
1,N#Cc1c(NC(=O)CN2CCOCC2)oc(-c2ccccc2)c1-c1ccccc1,23.5% (active)
2,CC1(C)CC(=O)C2=C(C1)c1c(ccc3ccccc13)NC2c1ccco1 (configuration not stated),0.07%
3,COCCNc1oc(-c2ccc(C)cc2)nc1C#N,19.1%
4,Cc1cnc(NC(=O)CSc2nnc(C)n2N)s1,2.39%
5,COc1ccc(-n2cnnc2SCC(=O)Nc2cc(S(=O)(=O)N3CCCCC3)ccc2C)cc1,3.33%
6,O=C(CN1C(=O)/C(=C/c2ccccc2)SC1=S)NNC(=O)c1ccccc1O,6.33%
7,CC1(c2ccc(OC(F)F)cc2)NC(=O)N(CC(=O)Nc2ccc3c(c2)OCO3)C1=O (configuration not stated),22.2%
8,Cc1ccc(Cn2cccc(-c3nc4ccccc4s3)c2=O)cc1,10.1%
9,COC(=O)c1ccc(N(C(=O)CNC(=O)c2ccco2)C(C(=O)NC2CCCC2)c2ccco2)cc1 (configuration not stated),-1.68%
10,CC1(C)OC(=O)C(=NNc2ccccc2[N+](=O)[O-])C(=O)O1,9.4%
11,COc1ccc(-c2[nH]ncc2/C=C(/C#N)C(=O)NC2CCCCC2)cc1,7.83%
12,CC(=O)c1sc(-c2ccc(F)cc2)cc1NS(=O)(=O)c1ccc(C)cc1,0.65%
13,CCOC(=O)CCCCC(=O)c1[nH]c(=O)[nH]c1CSc1nc2ccccc2[nH]1,8.8%
14,COc1ccc(OC)c(S(=O)(=O)N2CCC(C(=O)NCCc3ccc(OC)c(OC)c3)CC2)c1,-4.37%
15,CCOC(=O)c1cc(C)sc1/N=C/C1C(=O)CC(C)(C)CC1=O,1.61%
16,CS(=O)(=O)N1CCC(C(=O)NCc2ccc(F)cc2)CC1,12.5%
17,COc1ccc(-c2cc(-c3cccnc3)c(C#N)c(N)n2)cc1,11.1%
18,Cc1ccccc1N=CC1=C(O)c2ccccc2C1=O,4.59%
19,COc1ccccc1OCC(=O)N/N=C1\CCc2ccccc21,-5.88%
20,Cn1cc(/C=N/NC(=O)c2cc3cc(Br)ccc3o2)c2ccccc21,4.78%
21,CC(=O)c1ccc(NC(=O)C(Cc2ccccc2)NC(=O)c2ccco2)cc1 (configuration not stated),4.11%
22,CCOC(=O)c1cc(C(=O)c2ccccc2O)cn2c(=O)c3c(C)c(C)sc3nc12,13.9%
23,O=C(O)c1ccc(N2C(=O)c3cccc4c(C(=O)O)ccc(c34)C2=O)cc1,10.1%
24,Cn1cc(Br)c(C(=O)Nc2ncc(Br)s2)n1,3.9%
25,O=C(O)c1ccccc1C(=O)c1ccc(Sc2ccc(Cl)cc2)c([N+](=O)[O-])c1,17.6%

row,Compound,inhibition
1,CCOC(=O)c1c(-c2ccc(C)o2)csc1NC(=O)CSc1ncn[nH]1,0.41%
2,O=c1[nH]c2cc(Cl)c([N+](=O)[O-])nc2[nH]1,11.7%
3,COc1ccc(C2CC(c3ccccc3)=NN2C(=O)COC(=O)C2CC2)cc1 (configuration not stated),8.28%
4,CC(=O)Nc1cccc(C(=O)Nc2ccccc2C(=O)O)c1,-0.69%
5,CCC(=O)Nc1nc(C)c(-c2csc(Nc3ccc(S(=O)(=O)Nc4cc(C)on4)cc3)n2)s1,6.43%
6,O=C(COC(=O)c1cc(NS(=O)(=O)c2cccs2)ccc1O)Nc1ccc(F)c(F)c1F,6.76%
7,NNC(=O)c1ccc(O)cc1O,11.6%
8,Cc1ccc(C(C(=O)NC2CCCC2)N(Cc2cccs2)C(=O)c2csnn2)o1 (configuration not stated),7.36%
9,COCCNC(=O)c1cc2oc3ccccc3c2n1C,15%
10,COc1ccc(S(=O)(=O)N2CCC(NC(=O)C(Cc3cccc(OC)c3OC)NC(C)=O)CC2)cc1 (configuration not stated),12.2%
11,CCN(CC)S(=O)(=O)c1ccc(-c2nnc(SCC(=O)N3CCOCC3)o2)cc1,-1.63%
12,N#Cc1cc2c(nc1Cl)CCCC2,3.36%
13,O=c1[nH]c(Cc2ccccc2Cl)nc2ccccc12,-2.4%
14,Cc1cccc(C)c1OCC(=O)NCc1nnc(SCC(=O)NC2CCCCC2)n1C,3.03%
15,NC(=S)N=Nc1c(O)[nH]c2ccccc12,23.1%
16,CC(=O)N1CCc2cc(S(=O)(=O)CCC(=O)Nc3ccc4c(c3)OCCO4)ccc21,7.36%
17,CCCCCCCC(=O)NC1=NC(=O)C(C)(C)S1,-0.69%
18,COC(CNC(=O)C1CCCCC1C(=O)O)OC (configuration not stated),-2.33%
19,CSc1nnc2c3cc(C)ccc3n(Cc3ccccc3)c2n1,1.58%
20,O=c1[nH]c2ccc(NS(=O)(=O)c3ccc(Cl)cc3)cc2[nH]1,7.26%
21,CC1CCCN(C(=O)CSc2nnc(-c3ccc(S(=O)(=O)N4CCOCC4)cc3)n2C)C1 (configuration not stated),0.7%
22,CC(C)N(C)C1CCN(C(=O)Nc2ccc(Cl)cc2)CC1,3.02%
23,CC12CC(NC(=O)N1CCc1ccccc1)c1ccccc1O2 (configuration not stated),4.6%
24,CCCc1n(CC(O)COCc2ccccc2)c2ccccc2[n+]1C (configuration not stated),6.5%
25,CCOC(=O)C1=C(O)/C(=C/c2ccccn2)SC1=Nc1ccc(Cl)cc1,-2.13%

row,Compound,inhibition
1,Cc1ccc(C2=NN(C(=O)CCCC(=O)O)C(c3ccco3)C2)cc1 (configuration not stated),7.5%
2,CC1=NN(c2nc(-c3ccc(C)cc3)cs2)C(=O)C1N=Nc1cccc(O)c1 (configuration not stated),6.79%
3,CCn1c(COc2cccc(C)c2C)nnc1SCC(=O)Nc1cc(C)on1,7.39%
4,O=C(Nn1c(-c2ccccc2)nc2ccccc2c1=O)c1ccco1,15.6%
5,COC(=O)/C(C#N)=C/c1ccc(-c2ccc(S(N)(=O)=O)cc2)o1,-5.9%
6,Cn1c(Sc2ccccc2Cl)c(C=O)c2ccccc21,3.59%
7,CCOc1cc(/C=C2/NC(=O)N(Cc3ccccc3F)C2=O)ccc1O,9.55%
8,CC(=O)NNC(=S)NCCc1ccccc1,6.55%
9,Cc1ccc(S(=O)(=O)c2c(C)nn(C(C)(C)C)c2OC(=O)c2ccc(Br)o2)cc1,19.6%
10,Cc1noc(NS(=O)(=O)c2ccc(NC(=O)CSc3n[nH]c(-c4ccccc4)n3)cc2)c1C,19.9%
11,CCOC(=O)Cc1nnc(NC(=O)C(CC)Sc2nc(C)cc(=O)[nH]2)s1 (configuration not stated),11%
12,CC12CNCC(C)(CN(C3(O)C(=O)Nc4ccc(Br)cc43)C1)C2=O (configuration not stated),-7.16%
13,NC1=NC(=O)/C(=C\c2ccco2)S1,9.69%
14,COc1ccc(Cc2nnc(SCC(=O)NC3CCCCC3)n2C)cc1,24.3% (active)
15,O=C(O)CCCC(=O)Nc1ccc(Sc2ccc([N+](=O)[O-])cc2)cc1,2.99%
16,C=CCNC(=S)/N=c1/scc(C)n1C,6.8%
17,Cc1cc(C)c2[nH]c(=O)c(C(c3nnnn3C(C)(C)C)N(Cc3ccco3)CC3CCCO3)cc2c1 (configuration not stated),11.4%
18,Cc1cc(NC(=O)Nc2cccs2)no1,6.28%
19,CC(=O)NS(=O)(=O)c1ccc(NC(=O)c2ccc3c(c2)C(=O)N(CCC(C)C)C3=O)cc1,9.98%
20,CCc1nnc(NS(=O)(=O)c2ccc(NC(=S)NC(=O)c3ccc(F)cc3)cc2)s1,22.7%
21,Cc1cc(/C=C2/C(=N)N3C(=NC2=O)SN=C3S(C)(=O)=O)c(C)n1-c1ccccc1F,8.82%
22,C#CCOCCOCCOCCNc1nc(N2CCOCC2)nc(N2CCN(C(=O)[C@H]([C@@H](C)CC)n3cc(CCCCN)nn3)CC2)n1,0.08%
